Sampled rows, rich in hits. Any-hit rate of the full collection: about 12%.
Sm TGR inh: blocks Schistosoma mansoni thioredoxin glutathione reductase | Q962Y6 | purified TGR, DTNB reduction, TNB absorbance 405 nm | Potency, µM (series often up to 114 µM), actives largely listed as inhibitors | hit rate 3% among 360,000 | AID 485364; note: nearly all actives have a fitted effect of over 60% in size
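Kinetic colorimetric format: TGR-catalysed, NADPH-driven DTNB reduction monitored via TNB absorbance. Enzyme dispensed at 20 nM; compound exposure 15 min at room temperature before reaction start.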
Pf growth 48h: inhibits P. falciparum growth in the first generation, 48 h | Potency, µM (series often up to 28.7 µM), usual class: inhibitors | P. falciparum luciferase growth in erythrocytes, 48 h | hit rate 5.9% among 310,000
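Read-out is firefly luciferase luminescence from an integrated reporter in P. falciparum, so falling signal marks reduced parasite growth. Infected erythrocytes were at 2% hematocrit and 0.1% parasitemia (final) in Albumax-supplemented RPMI 1640.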
SARS PLP yeast: inhibitors of SARS-CoV papain-like protease in yeast; Potency, µM (titrated, usually from 32.9 µM), usual class: activators; AID 485353; hit rate 0.19% among 330,000; S. cerevisiae expressing SARS-CoV PLpro, growth rescue; calls by dose curve; note: nearly all actives have a fitted effect of over 55% in size
Pf growth 96h: P. falciparum growth inhibition at 96 hour, primary screen for plastid delayed-death inhibitors; P. falciparum luciferase reporter growth, 96 h; Potency, µM (top dose mostly 28.7 µM), actives largely listed as inhibitors; hit rate 6.9% among 320,000
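P. falciparum expressing integrated firefly luciferase grown in erythrocytes (2% hematocrit, 0.05% parasitemia final) with compounds for 96 hours at 37 C, 5% CO2. Growth inhibition read as loss of luminescence after adding luciferase detection reagent.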
Large screens that a line does not name were inactive. Unless noted, calls come from the whole dose curve; as a rule, active = well fitted curve in the direction sought with a large enough effect; inconclusive = small, poorly fitted or top-dose-only effect, or another doubt; inactive = no such curve, though single readings can be large; an effect the other way counts as inactive or inconclusive.

CC(C)Cn1c(=O)c2sccc2n2c(CCCC(=O)NCc3ccccc3Cl)nnc12	none (no result: Pf growth 48h, SARS PLP yeast, Pf growth 96h)
O=C(c1ccc2c(c1)OCO2)N1CCC2(CC1)Oc1ccc(F)cc1C(=O)C21CC(c2ccc(Cl)cc2)=NO1 (stereo not drawn)	none
Cc1ccc(NC(=O)COC(=O)[C@@H]2CC(O)CN2S(=O)(=O)c2ccc3c(c2)OCCO3)cc1 (stereo partly drawn)	none (no result: Sm TGR inh, Pf growth 48h, Pf growth 96h)
O=C(CC1CC2CCC1C2)N1CCN(S(=O)(=O)c2ccccc2C(F)(F)F)CC1 (stereo not drawn)	Pf growth 48h 12µM, Pf growth 96h inconclusive
Cc1ccc2cc3c(N)nn(C(=O)c4cccc(F)c4)c3nc2c1	none (no result: Pf growth 48h, SARS PLP yeast, Pf growth 96h)
COC(=O)c1ccccc1NC(=O)C(C)NS(=O)(=O)c1ccc(OC)cc1 (stereo not drawn)	Pf growth 48h 1.31µM (no result: Pf growth 96h)
O=S(=O)(N/N=C\c1cn(-c2ccccc2)nc1-c1ccccc1)c1ccccc1	none
CCOc1cc(C2C(C#N)=C(N)OC(C)=C2C(C)=O)cc(Br)c1O (stereo not drawn)	Sm TGR inh 50µM, Pf growth 96h inconclusive
CN1CCN(Cc2c(O)ccc3cc(-c4ccccc4)c(=O)oc23)CC1	none (no result: Pf growth 48h, SARS PLP yeast, Pf growth 96h)
Cn1nnnc1Sc1ncnc2scc(-c3ccccc3C(F)(F)F)c12	Sm TGR inh 4µM, Pf growth 48h 13µM, Pf growth 96h 7.4µM
COc1ccc(SC[C@H](C)CN2CC[C@H](C(C)(C)C)CCC2=O)cc1	Pf growth 48h inconclusive, Pf growth 96h inconclusive
CCOC(=O)c1c(C)[nH]c(C)c1C(=O)CSc1nc2ccccc2c(=O)n1-c1ccc(F)cc1	Pf growth 48h inconclusive, Pf growth 96h inconclusive
O=C(Nc1ccc(N2CCOCC2)cc1)c1cc(-n2cnnc2)ccc1Cl	none
CCC(C)(C)NC(=O)C(c1ccncc1)N(C(=O)Cn1nnc2ccccc21)c1cc2c(cc1C(C)=O)OCO2 (stereo not drawn)	Pf growth 48h inconclusive (no result: Sm TGR inh)
COc1cc(NC(=O)C(C)Oc2ccccc2)c(OC)cc1NC(=O)c1ccccc1 (stereo not drawn)	Pf growth 48h 10.4µM, Pf growth 96h inconclusive
COc1ccc(NC(=O)C2CCN(S(=O)(=O)c3ccc4[nH]c(=O)ccc4c3)CC2)c(OC)c1	none (no result: Pf growth 48h, SARS PLP yeast, Pf growth 96h)
CC(=O)Nc1ccc(C2=NNC(=Nc3cccc(S(=O)(=O)N(C)C)c3)SC2)cc1	Pf growth 48h inconclusive, Pf growth 96h inconclusive (no result: Sm TGR inh)
CN(C(=O)c1ccc(NC(=O)Cc2ccc(NC(=O)C3CCN(C(=O)c4ccccc4)CC3)cc2)cc1)C1CC1	Pf growth 48h inconclusive, Pf growth 96h 6.57µM
COc1ccc(NC(=O)Nc2ccc3c(c2)C(=O)N([C@H](C)CO)C[C@H](C)[C@@H](CN(C)C(=O)Nc2ccc(OC)cc2)O3)cc1	none (no result: Sm TGR inh, Pf growth 48h, Pf growth 96h)
O=C(CCN1C(=O)/C(=C\c2ccco2)SC1=S)Nc1ccc(C(=O)O)c(O)c1	Sm TGR inh 17.8µM
Cc1ccc(-n2c(=O)c3c(cnn3C)n(CC(=O)Nc3cc(C)ccc3C)c2=O)cc1	none (no result: Pf growth 48h, SARS PLP yeast, Pf growth 96h)
O=C(Cn1nc2c(cc1=O)CCCC2)Nc1ccccc1C(F)(F)F	none (no result: Pf growth 48h, SARS PLP yeast, Pf growth 96h)
CCC(NC(=O)c1ccc2nc(Cc3ccc(OC)cc3)oc2c1)c1ccncc1 (stereo not drawn)	Pf growth 96h inconclusive
CCOC(=O)Nc1ccc2c(c1)N(C(=O)CN1CCN(C)CC1)c1ccccc1S2	Pf growth 48h 9.3µM
CN1C(=O)C2(c3ccccc31)N(C)CC(c1ccccn1)C21SC(=S)N(Cc2ccco2)C1=O (stereo not drawn)	Pf growth 48h 9.28µM, Pf growth 96h inconclusive
COc1cccc(N(CC(=O)NC2CCCCC2)C(=O)CCC(=O)Nc2nccs2)c1	Pf growth 48h inconclusive, Pf growth 96h 11.7µM
O=C(COc1ccccc1[N+](=O)[O-])Nc1ccc2c(c1)CCC2	none
CCOC(=O)c1ccccc1Nc1cc(C)nc2nc(-c3ccco3)nn12	Sm TGR inh 18µM (no result: Pf growth 48h, SARS PLP yeast, Pf growth 96h)
Cc1ccc(C)c(CN2C(=O)C3(c4ccccc42)N(c2cccc(C(F)(F)F)c2)C(=O)CS3(=O)=O)c1 (stereo not drawn)	none (no result: Pf growth 48h, SARS PLP yeast, Pf growth 96h)
CCc1cc(-c2n[nH]c(C)c2-c2nc3ccccc3n2C)c(O)c(CN2CCN(C)CC2)c1O	Sm TGR inh inconclusive, Pf growth 48h 11.7µM
CCOc1ccc(N(CC(=O)Nc2cccc(OC)c2)S(=O)(=O)c2c(C)noc2C)cc1	Pf growth 48h inconclusive, Pf growth 96h 0.83µM
Cc1c(NC(=O)c2ccco2)cccc1C(=O)NN1C(=O)c2ccccc2C1=O	Pf growth 96h 15µM
COc1ccc(OC)c(NC(=O)c2cccnc2Sc2cc(C)ccc2C)c1	Pf growth 48h 10µM, SARS PLP yeast inconclusive, Pf growth 96h inconclusive
Cc1nnc(N2CCC(C(=O)NCc3ccc(F)cc3)CC2)c2nn(-c3ccc(Cl)cc3)c(C)c12	none (no result: Pf growth 48h, SARS PLP yeast, Pf growth 96h)
CC(C)(C)C1CCc2c(sc(NC(=O)c3cccc(Cl)c3)c2C(N)=O)C1 (stereo not drawn)	none (no result: Pf growth 48h, SARS PLP yeast, Pf growth 96h)

Bioassay records as filed in PubChem.
